# Pf growth 48h – inhibits P. falciparum growth in the first generation, 48 h | 5.9% of 310,000 active | P. falciparum luciferase growth in erythrocytes, 48 h | AID 504832 | Potency, µM (series often up to 28.7 µM), usual class: inhibitors
#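 Luminescence readout; reporter = integrated firefly luciferase in P. falciparum. RBC culture at 2% hematocrit, 0.1% parasitemia final, 37 C/5% CO2; decreased signal taken as growth inhibition.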
# Shiga inhibitor – Shiga toxin inhibition. inhibition, % at 38.7 µM. Vero cells, Shiga toxin protein synthesis inhibition reporter. 9.2% of 290,000 active; in the data active means inhibition mostly above about 28%, no sharp cut-off; inactive means mostly below about 43%
# Pf growth 96h – P. falciparum growth inhibition at 96 hour, primary screen for plastid delayed-death inhibitors. P. falciparum luciferase reporter growth, 96 h. Potency, µM (titrated, usually from 28.7 µM), hits mostly inhibitors. 6.9% of 320,000 active
#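 Compounds incubated with erythrocytes infected by luciferase-expressing P. falciparum (2% hematocrit, 0.05% parasitemia final) for 96 hours, 37 C in 5% CO2. Growth inhibition scored as decreased luciferase luminescence.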
# Cycloheximide cs – affects cycloheximide protein synthesis inhibition readout, counter-screen; cell reporter, cycloheximide protein synthesis inhibition counterscreen; max response, %; 12% of 300,000 active; in the data active means max response mostly above about 13%, no sharp cut-off; inactive means mostly below about 14%; further: read at 38.3 µM for the half of the compounds with a filed dose
# LmPK inh – inhibitors of Leishmania mexicana pyruvate kinase; 0.37% of 290,000 active; Potency, µM (doses to about 57.5 µM), hits mostly inhibitors; purified LmPK, Kinase-Glo ATP luminescence, 1 h
# Target sequence (Q27686 whole entry, looked up): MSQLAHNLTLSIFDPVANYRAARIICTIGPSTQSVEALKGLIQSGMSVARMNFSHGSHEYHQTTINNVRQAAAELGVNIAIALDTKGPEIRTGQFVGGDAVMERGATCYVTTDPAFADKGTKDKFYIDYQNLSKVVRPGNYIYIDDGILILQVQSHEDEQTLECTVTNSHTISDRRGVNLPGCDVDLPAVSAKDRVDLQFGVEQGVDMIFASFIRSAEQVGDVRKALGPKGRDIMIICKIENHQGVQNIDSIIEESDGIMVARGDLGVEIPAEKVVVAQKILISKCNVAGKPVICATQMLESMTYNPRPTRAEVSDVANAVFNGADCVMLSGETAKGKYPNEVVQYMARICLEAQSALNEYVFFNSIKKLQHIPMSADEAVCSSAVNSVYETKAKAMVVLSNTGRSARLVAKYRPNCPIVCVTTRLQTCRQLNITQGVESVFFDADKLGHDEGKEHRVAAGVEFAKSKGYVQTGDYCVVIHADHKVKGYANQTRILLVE
#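 Screened at intermediate enzyme activity to detect both inhibitors and activators: LmPK at 0.1 nM, with a 0.5 nM enzyme column as activation reference. PEP 0.5 mM, ADP 0.1 mM; ATP detected by luminescence after 1 h.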
# A number is an active result; 0 = inactive; ? = inconclusive; - = not tested or not shown; + = active, no number; [ ] = dose if it differs, or a comment. The list is not random: actives were taken first. Their share in the collection is about 22%. Unless noted, the call rests on the fitted dose curve; in most records, active means well fitted inhibition curve with a large enough effect; inconclusive means small, poorly fitted or top-dose-only effect, or another doubt; inactive means no such curve, though single readings can be large or run the other way.
SMILES,Pf growth 48h,Shiga inhibitor,Pf growth 96h,Cycloheximide cs,LmPK inh
Cc1[nH]c2ccccc2c1C(=O)C(=O)Nc1ccc2c(c1)OCCO2,0,96,0,34,0
Cc1c(Cc2ccc3c(c2)OCO3)sc(NC(=O)C2CC2)c1C(N)=O,0,0,0,0,0
N#Cc1ccc(NC(=O)COC(=O)CCc2nc3ccccc3c(=O)[nH]2)cc1,0,0,0,0,0
CN(C)Cc1c(O)ccc2c(-c3ccccc3)cc(=O)oc12,0,0,9.3µM,0,0
COc1cccc(C(=O)Nc2nc3c(s2)CN(C)CC3)c1,0,176,0,0,0
N=C(N)SCCc1cnc[nH]1,0,-,0,-,-
O=C(Nc1cccc2c1CCCC2)c1ccccc1F,0,0,?,22,0
COc1ccc(CCNC(=S)Nc2ccccc2C)cc1,?,0,?,0,0
CC12CCC(C(=O)N(CC(O)CN3CCCCCC3)C1=O)C2(C)C (configuration not stated),0,0,0,0,0
C/C(=N/NC(=O)Cc1cccc2ccccc12)c1cccs1,0,0,0,0,0
O=C(CSc1nc2cc(Cl)ccc2o1)N1CCOCC1,0,0,0,0,0
COc1ccc(CN2CCC(C(N)=O)CC2)cc1OCc1ccccc1,0,0,?,0,0
CCn1cc(CNC(=O)c2cc(COc3ccc(F)cc3F)on2)cn1,0,0,0,0,0
Cc1cc(N2CCC(C)CC2)nc(SCC(=O)c2ccccc2)n1,?,28.8,?,12.6,0
CC1=NN(Cc2c(C)nn(Cc3ccccc3)c2C)C(C)(C)C1,0,0,?,0,0
Clc1ccc(/C=C/c2ncc[nH]2)c(Cl)c1,?,65.1,?,46.0,0
C#CCOCCOCCOCCNc1nc(N2CCN(C(=O)CCCCCCCCCCNC(=O)[C@H](CCCCN)n3cc(CCO)nn3)CC2)nc(N2CCN(C(=O)CCCCCCCCCCNC(=O)[C@H](CCCN=C(N)N)n3cc(C[C@@H](C)CC)nn3)CC2)n1,11.7µM,-,4.65µM,-,-
CCOC(=O)Cc1csc(NC(=O)CC(C)(C)C)n1,0,122.1,0,31.7,0
Cc1cc(NC(=O)Nc2ccccc2F)ccc1Br,0,77.2,?,55.0,0
CCC(C)C(=O)N1CCCC(c2nc(-c3cccs3)no2)C1 (configuration not stated),0,101,-,31,0
CC(C)[C@@H]1NC(=O)c2cc([N+](=O)[O-])cc(F)c2NCCC[C@@H](C(N)=O)NC(=O)[C@H](CO)NC1=O,0,0,9.3µM,0,0
Cc1ccc(-c2ccc(SCC(=O)N3CCCc4ccccc43)nn2)cc1,0,52,?,24,0
Cc1ccc2nc(N(CCCN(C)C)C(=O)c3ccc(S(=O)(=O)N(C)C)cc3)sc2c1,0,0,0,0,0
Cc1ccoc1C(=O)Nc1ccc2ccccc2c1,0,0,0,41,0
COc1ccc(-c2cn(-c3ccccc3)c3[n+]2CCS3)cc1,0.93µM,0,0.1µM,0,0
SMILES,Pf growth 48h,Shiga inhibitor,Pf growth 96h,Cycloheximide cs,LmPK inh
COc1ccc(CCNC(=O)c2cc3c(=O)n4ccccc4nc3n(Cc3ccco3)c2=N)cc1OC,0,0,0,14.7,0
O=c1[nH]c2ccccc2cc1-c1noc(-c2cccnc2)n1,0,0,0,0,0
CC(=O)c1cccc(NC(=O)CSCc2ccc(Br)cc2)c1,0,0,0,0,0
CC1(NC(=O)CCc2nc3ccccc3c(=O)[nH]2)CCS(=O)(=O)C1 (configuration not stated),0,0,0,0,0
CCC(C=C[C@@H]1OC(=O)C=C[C@H]1C)=C[C@H](C)CC=CC(C)=C[C@@H](C)C(=O)[C@@H](C)[C@H](O)[C@@H](C)CC(C)=CC(=O)O,-,0,-,0,-
O=C(NC[P+](=O)O)OCc1ccccc1,0,0,-,0,0
CCN(CC)C(=O)CSc1nc2c(sc(=S)n2Cc2ccco2)c(=O)n1-c1ccccc1,?,0,7.4µM,0,0
O=C(Oc1ccc(/C=N/NC(=O)c2ccco2)cc1)c1ccccc1,?,-,0,-,-
Clc1ccc(CN=C(Nc2ccccc2)NC2CCCCC2)cc1,9.28µM,0,9.28µM,0,0
COc1ccc(NC(=O)c2ccc3[nH]c(=O)c(=O)[nH]c3c2)c(OC)c1,0,0,0,0,0
COc1ccc(CNc2nc(NC(C)=O)nn2-c2ccccc2)cc1,0,0,?,0,0
COc1ccc(N2CCN(c3ncnc4c3nnn4Cc3ccccc3Cl)CC2)cc1,0,0,5.2µM,0,0
CCOC(=O)C1=C(COC(=O)C2CC(=O)N(c3ccccc3F)C2)NC(=O)NC1C (configuration not stated),0,-,?,-,-
COc1ccc(Cl)cc1C(=O)O/N=C(\N)c1ccccn1,0,60,?,41,0
CC1CCCCN1C(=O)N[C@@H](Cc1ccccc1)C(=O)O (some centres not stated),0,0,0,0,0
O=C(NC(=S)Nc1ccc(S(=O)(=O)NC2CCCCC2)cc1)c1cccs1,?,0,?,0,0
CCc1ccc(NC(=O)CSc2nc3cc(C(=O)OC)ccc3c(=O)n2Cc2ccco2)cc1,0,0,0,0,0
COc1ccccc1OCC#CCSc1ncccn1,0,0,0,24,0
CC(C)Oc1ccc(CN2CCCC(CO)(Cc3ccccc3)C2)cc1CO (configuration not stated),0,-,0,0,0
COc1ccc2c(c1)C(=NN)c1cc(OC)ccc1-2,?,0,0,45.4,0
Cc1cc2n(n1)SC(Nc1cccc3ccccc13)N2 (configuration not stated),0,51.8,0,27.4,0
O=C(Nc1ccc2[nH]ncc2c1)c1cccc(F)c1,0,65,0,29,0
O=C(Nc1cccnc1)C1CC(=O)N(c2ccc(F)cc2)C1 (configuration not stated),0,0,0,0,0
Cc1cc(C)n(-c2ccc(NC(=O)C3CCN(Cc4cnc(C)s4)CC3)cc2)n1,?,0,0,0,0
O=C(COC(=O)CNS(=O)(=O)c1ccc(F)c(F)c1F)NCCc1ccccc1,0,49,0,46,0
SMILES,Pf growth 48h,Shiga inhibitor,Pf growth 96h,Cycloheximide cs,LmPK inh
CC(C)C(=O)Nc1nnc(NC(=S)Nc2ccccc2)s1,0,68,12µM,34,0
CSC1=NC(C)(C)C=C(/C=C/c2ccc(Cl)cc2Cl)N1,?,0,11.7µM,0,0
Cc1ccc(-c2cc(C(=O)NCc3cccnc3)no2)cc1,0,50,0,53,0
NC(=O)CSc1ncc(-c2ccc([N+](=O)[O-])cc2)[nH]1,0,0,0,0,0
Cc1ccc(N=c2c([N+](=O)[O-])nn(-c3ccc(Cl)cc3)n2O)cc1C,12µM,0,0.83µM,0,0
CC(C)CC(=O)Nc1nnc(S(=O)(=O)N(C)Cc2ccco2)s1,0,0,0,0,0
